# Bioassay records (PubChem BioAssay)
# Shown are actives, neighbours in structure and some others; about 3.2% of the full set was active somewhere.
# Tau fluor counter: Counterscreen qHTS for Inhibitors of Tau Fibril Formation, Fluorescence Polarization; tau K18 P301L Alexa594 fluorescence, heparin fibrillization; Potency, µM (doses to about 57.7 µM), inactives show at the highest dose activity change, negative = decrease; hit rate 0.93% among 280,000; also: potency is read from the fitted curve at half-maximal effect; % is scaled to controls: 0 for no effect and ±100 for the full control effect; nearly all actives have a fitted effect of over 55% in size
#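 Human tau K18 P301L (15 uM unlabeled, 0.24 uM Alexa 594-labeled) in 100 mM sodium acetate pH 7 with 20 uM heparin, 6 hr at 37 C. ThT 30 uM added, 1 hr ambient; Alexa 594 FP and total fluorescence read at 555/632 nm.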
# JMJD2E inh: qHTS Assay for Inhibitors of Human Jumonji Domain Containing 2E (JMJD2E); Lysine-specific demethylase 4E (Homo sapiens), B2RXH2; JMJD2E catalytic domain, FDH-coupled NADH fluorescence (FDH is formaldehyde dehydrogenase); Potency, µM (highest dose often 57.1 µM), inactives show at the top dose activity change, negative = inhibition, hits mostly inhibitors; hit rate 1.6% among 230,000; active = well fitted inhibition curve with a large enough effect, not every such curve was filed as active; inconclusive = small, poorly fitted or top-dose-only effect, or another doubt; inactive = no such curve, though single readings can be large or run the other way;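 also: potency is read from the fitted curve at half-maximal effect; 0% = wells with enzyme and -100% = buffer wells without enzyme; nearly all actives have a fitted effect of over 50% in size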
# Tau FP inhib: qHTS for Inhibitors of Tau Fibril Formation, Fluorescence Polarization. Microtubule-associated protein tau (Homo sapiens), P10636. K18 P301L tau heparin fibrillization, Alexa594 FP, 6 h. Potency, µM (series often up to 57.7 µM), without a hit: at the top dose activity, negative = inhibition, hits mostly inhibitors. hit rate 0.39% among 280,000; also: potency is read from the fitted curve at half-maximal effect; % is scaled to controls: 0 for no effect and ±100 for the full control effect; nearly all actives have a fitted effect of over 55% in size
#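 Steps: dispense K18 P301L tau (15 uM plus 0.24 uM Alexa 594 tracer, final) in pH 7 sodium acetate; add compound; add heparin (20 uM final); incubate 6 hr, 37 C; add ThT (30 uM final); after 1 hr ambient, read FP.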
# CBFb-RUNX1 inh: qHTS Assay for Compounds Blocking the Interaction Between CBF-beta and RUNX1 for the Treatment of Acute Myeloid Leukemia; AlphaScreen CBFb-His/RUNX1-biotin binding, biochemical; Potency, µM (titrated, usually from 59.8 µM), for the others: at the top dose activity, negative = inhibition, actives largely listed as inhibitors; 230,000 tested, under 10 active; Runt-related transcription factor 1 (Homo sapiens) + Core-binding factor subunit beta …; also: % of control where 0% means no effect
# Target sequence (Q01196 whole entry, looked up): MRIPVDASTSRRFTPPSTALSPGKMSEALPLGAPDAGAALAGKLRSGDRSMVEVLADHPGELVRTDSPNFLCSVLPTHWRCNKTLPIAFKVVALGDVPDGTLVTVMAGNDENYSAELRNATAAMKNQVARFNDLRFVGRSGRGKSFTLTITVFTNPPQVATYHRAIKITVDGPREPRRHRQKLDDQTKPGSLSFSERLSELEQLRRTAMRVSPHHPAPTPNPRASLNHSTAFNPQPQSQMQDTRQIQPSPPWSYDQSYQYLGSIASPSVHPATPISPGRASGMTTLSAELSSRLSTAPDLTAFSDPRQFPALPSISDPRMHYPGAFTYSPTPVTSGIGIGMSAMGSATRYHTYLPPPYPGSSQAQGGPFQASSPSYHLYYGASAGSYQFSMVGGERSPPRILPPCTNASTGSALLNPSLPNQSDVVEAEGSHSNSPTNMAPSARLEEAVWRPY
# Target sequence (Q13951 whole entry, looked up): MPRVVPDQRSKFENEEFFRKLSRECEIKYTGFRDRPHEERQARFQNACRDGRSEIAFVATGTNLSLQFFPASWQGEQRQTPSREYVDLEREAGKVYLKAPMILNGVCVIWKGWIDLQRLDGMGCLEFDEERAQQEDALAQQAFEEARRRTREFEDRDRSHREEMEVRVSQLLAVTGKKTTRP
#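 CBF-beta (His) and RUNX1 (biotin), 30 nM each; 20 min preassociation; + compound, 15 min; + beads 50 ng each (Ni, streptavidin), 90 min; RT; AlphaScreen read.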
# LMNA splice mod: qHTS Assay for Modulators of Lamin A Splicing | HeLa LMNA splicing GFP/RFP minigene ratio, 48 h | Potency, µM (series often up to 46.1 µM), for the others: at the top dose ratio change, negative = inhibition, usual class: inhibitors | hit rate 0.01% among 200,000 | AID 1487, 2009; active = well fitted inhibition curve with a large enough effect in the signal ratio, with a control signal flat, not every such curve was filed as active; inconclusive = small, poorly fitted or top-dose-only effect, or effect the other way, or a change in a side signal; the % refers to the signal ratio; also: potency is read from the fitted curve at half-maximal effect; % is scaled to controls: 0 for no effect and ±100 for the full control effect
#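 S3 HeLa stable clones carrying a lamin A-EGFP splicing minigene plus DsRed2 were seeded at 600 cells/well in Opti-MEM with 2% FBS, pin-dosed and incubated 48 h at 37°C. Acumen cytometry (488 nm) gave the GFP/RFP total-intensity ratio.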
# Tau fibril ThT: qHTS for Inhibitors of Tau Fibril Formation, Thioflavin T Binding; Potency, µM (highest dose often 57.4 µM), inactives show at the highest dose activity, negative = inhibition, hits mostly inhibitors; recombinant tau K18 P301L, heparin-induced fibrillization, ThT fluorescence; hit rate 2.1% among 270,000; also: potency is read from the fitted curve at half-maximal effect; % is scaled to controls: 0 for no effect and ±100 for the full control effect; nearly all actives have a fitted effect of over 55% in size
#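 Fibril formation assay: tau K18 P301L at 15 uM with trace Alexa 594 label, heparin inducer 20 uM, pH 7 sodium acetate buffer, 37 C for 6 hr; endpoint ThT signal.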
# * marks the source's active call; other numbers are inactive results; ? = inconclusive; / = no result shown; [ ] = remark or other dose. Unless noted, calls follow the shape of the dose curve; as a rule, active = well fitted curve in the direction sought with a large enough effect; inconclusive = small, poorly fitted or top-dose-only effect, or another doubt; inactive = no such curve, though single readings can be large; an effect the other way counts as inactive or inconclusive.
SMILES,Tau fluor counter,JMJD2E inh,Tau FP inhib,CBFb-RUNX1 inh,LMNA splice mod,Tau fibril ThT
CCN=c1scc(C)n1/N=C/c1ccsc1,-11%,6%,4%,-17%,-2%,?
CC[n+]1c(/C=C/N(C)c2ccccc2)oc2ccc(Cl)cc21,1%,-4%,9%,-14%,?,4%
Cc1nn(-c2ccc(N3CCCCC3)nn2)c(C)c1CCC(=O)NCc1ccc(OC(C)C)cc1,-8%,/,-10%,/,5%[46 µM],-8%
COc1cccc(/C=N/NC(=O)c2[nH]c(C)c(C(=O)N/N=C/c3cccc(OC)c3O)c2C)c1O,?,25µM*,13%,?,?,?
Cc1ccccc1NS(=O)(=O)c1ccc2[nH]cc(C(=O)NC(C)c3ccccc3)c(=O)c2c1 (stereo unspecified),?,/,25µM*,/,?,12%
CN1CCN(CCC(=O)N/N=C/c2cc([N+](=O)[O-])ccc2O)CC1,-5%,0.89µM*,1%,2%,-5%,?
CCOC(=O)C1(C)/C(=N/Nc2ccc(Cl)cc2)C(=O)C(=O)N1c1ccccc1 (stereo unspecified),-27%,-9%,?,-6%,15%,14µM*
COC(=O)c1cc(NC(C)=O)ccc1N1CCOCC1,-6%,-16%,-5%,1%,/,-2%
CC(=O)Nc1ccc(Br)c2ccccc12,-2%,-4%,-2%,4%,?,0%
O=C1/C(=C/c2cccnc2)SC(=S)N1Nc1ccccc1,?,-4%,?,-1%,/,28µM*
CCOc1ccc(CCNC(=O)CCN2N=C(c3ccc(OC)cc3)CCC2=O)cc1OCC,7%,/,5%,/,17%[46 µM],-3%
O=[N+]([O-])c1c(NCCCO)cc(Sc2ccc(Cl)cc2)c2nonc12,?,-3%,?,3%,-12%,13µM*
O=C(CCC1N=C2c3ccccc3N=C(SCC(=O)Nc3ccccc3F)N2C1=O)NCc1ccccc1 (stereo unspecified),-12%,/,-8%,/,/,-4%
O=C(NCCC1=CCCCC1)C1CCN(C(=O)N2CCOc3ccccc32)CC1,2.8µM*[quencher],/,?,/,12%[46 µM],2%
O=C(N/N=C/c1ccc(-c2ccccc2[N+](=O)[O-])o1)c1cncc(Br)c1,?,-17%,?,-19%,-15%,7.9µM*
COc1ccc(NC(=O)C2CCCN(c3nnc(C)c4c(C)n(-c5ccccc5)nc34)C2)cc1Cl (stereo unspecified),-17%,/,-1%,/,/,-13%
C=CCn1c(CNc2ccccc2)nnc1SCC(=O)N/N=C/c1ccc(O)cc1O,-29%,22µM*,8%,-16%,8%,-20%
CCOC(=O)c1ccccc1NC(=O)Nc1ccc(OC)c(OC)c1,6%,0%,9%,-1%,12%,7%
N#Cc1c(N)oc(-c2ccco2)c1-c1ccco1,?,1.6µM*,-6%,3%,-1%,14µM*
COc1ccc(CSCC(=O)N/N=C/c2ccccc2O)cc1,-27%,32µM*,-9%,3%,?,-8%
CC(=O)C1=C(S(=O)(=O)c2ccc(C)cc2)CS(=O)(=O)C1,-20%,14µM*,28µM*,6%,?,25µM*
Cc1cc(I)ccc1Nc1c(C(=O)NOCC2CC2)cc(F)c(F)c1F,/,/,/,20%,/,/
FC(F)(F)c1cccc(NC(=S)Nc2cccc(NC(=S)Nc3cccc(C(F)(F)F)c3)n2)c1,13µM*[quencher],?,20µM*,-9%,/,-3%
Cc1ccc(-c2nc(C)c(CCNC(=O)C(=O)Nc3ccc(C)c(Cl)c3)s2)cc1,-18%,/,-7%,/,20%[46 µM],?
COC(=O)C(N)Cc1ccc(O)c(O)c1 (stereo unspecified),-13%,14µM*,1%,-19%,-2%,?
SMILES,Tau fluor counter,JMJD2E inh,Tau FP inhib,CBFb-RUNX1 inh,LMNA splice mod,Tau fibril ThT
COc1ccc(CCN(/C=C2\Sc3ccccc3C2=O)C(C)=O)cc1OC,-18%,32µM*,6%,-3%,/,?
CCN(CC)c1ccc(/C=N/NC(=O)c2ccc3nc[nH]c3c2)cc1,?,?,7%,0%,/,2.8µM*
C=CCc1cccc(CNc2nc3ccccc3n2C(C)C)c1O,11µM*[quencher],-19%,5%,4%,?,-15%
COc1cccc(CNC(=O)CNS(=O)(=O)c2ccc3nc(C)sc3c2)c1,-9%,/,-6%,/,/,-7%
O=C(O)C1=CC(O)[C@@H](O)C(O)C1 (stereo partly specified),-4%,-3%,4%,/,-6%,-3%
NC(=O)c1cc(-c2ccccc2)sc1NC(=O)CN1CCCCC1,18µM*[quencher],?,?,-1%,-8%,-13%
CC(C)CSc1n[nH]c(=S)s1,-2%,10µM*,-3%,11%,/,-7%
COc1ccc(/C=N/Nc2ncccc2[N+](=O)[O-])c(OC)c1,?,-3%,1%,?,/,13µM*
N#C/C(=C/c1ccc(Br)o1)C(N)=S,28µM*[quencher],?,-21%,-22%,/,18µM*
O=C(Oc1c(CN2CCOCC2)cc(Cl)c2cccnc12)c1ccccc1F,-16%,32µM*,0%,?,?,-25%
CN(C)CCCNCCCN,/,/,/,1%[21.7 µM],/,/
O=C(Nc1ccc(F)cc1F)Nc1ccc(F)cc1F,-3%,3%,-5%,8%,-1%[46 µM],-1%
COc1ccc(-c2cc(=O)c3c(O)cc(O)c(-c4cc(-c5cc(=O)c6c(O)cc(O)cc6o5)ccc4OC)c3o2)cc1,-30%,-15%,18µM*,/,?,-12%
C=CCOc1ccc(/C=C2\SC(=S)N(C(C(=O)O)c3ccccc3)C2=O)cc1 (stereo unspecified),-4%,12%,-6%,4%,/,22µM*
CC1(OC(=O)CCc2ccccc2)C(=O)C=C2C=C(c3ccc(C#N)cc3)OC=C2C1=O (stereo unspecified),-13%,-10%,7%,-15%,/,?
CCOC(=O)c1c(C)sc(-c2c(-c3ccc(OC)c(F)c3)[nH]c3[nH]c(=O)[nH]c(=O)c23)c1O,3.5µM*[quencher],/,6%,/,?,0%
CN(C)c1ccc(P(=O)(OCc2ccccc2)C(O)c2ccncc2)cc1 (stereo unspecified),-16%,20µM*,-2%,2%,8%,?
COc1ccccc1C(=O)NCCn1cc(SCC(=O)Nc2ccccc2F)c2ccccc21,-23%,/,0%,/,/,-8%
